# MT1-MMP txn act = activates MT1-MMP transcription | HT1080 MT1-MMP promoter luciferase reporter, luminescence, overnight; hits give high values | activation factor at 10 µM | hit rate 0.16% among 86,000 | AID 750;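 active means activation factor of at least 2 for MT1-MMP transcription at 10 µM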
# ERb SRC1 inh = ER-beta (human) coactivator binding inhibition; TR-FRET ER-beta LBD / SRC1-Cy5 peptide binding; receptor agonist-loaded with 1 µM estradiol; inhibition, % at 25.6 µM; hit rate 1.3% among 86,000; AID 633;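 active means compounds whose percent inhibition of the receptor-coactivator binding signal exceeds about 50% in the single-dose screen, limit read from the data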;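 further: 0% = receptor plus peptide wells without compound and 100% = peptide-only wells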
# Smad3 inh = blocks human Smad3 binding to FoxH1 peptide; inhibition, % at 25 µM; P84022; AID 630; TR-FRET Smad3/Dy647-FoxH1 peptide binding, europium anti-His; hit rate 0.29% among 88,000;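 active means compounds that reduce the energy-transfer binding signal between the protein and its labelled peptide by more than half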;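 further: 0% = Smad3 plus labelled peptide maximal FRET and 100% = peptide-only background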
# Target sequence (P84022 whole entry, looked up): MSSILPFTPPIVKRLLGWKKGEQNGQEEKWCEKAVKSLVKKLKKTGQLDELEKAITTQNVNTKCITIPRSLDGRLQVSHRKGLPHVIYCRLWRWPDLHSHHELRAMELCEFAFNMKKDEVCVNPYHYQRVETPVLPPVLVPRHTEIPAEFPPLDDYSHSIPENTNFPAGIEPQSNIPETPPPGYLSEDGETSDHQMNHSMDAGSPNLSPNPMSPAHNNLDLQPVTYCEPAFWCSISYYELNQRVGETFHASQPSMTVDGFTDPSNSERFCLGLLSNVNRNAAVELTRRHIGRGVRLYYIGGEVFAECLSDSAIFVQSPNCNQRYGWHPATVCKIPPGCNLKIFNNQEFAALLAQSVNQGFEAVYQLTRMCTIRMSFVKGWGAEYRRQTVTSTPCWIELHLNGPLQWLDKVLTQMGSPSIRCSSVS
# ERa SRC1 inh = blocks coactivator binding to human estrogen receptor alpha; inhibition, % at 25.6 µM; P03372; hit rate 1.7% among 86,000; AID 629; TR-FRET ER-alpha LBD / SRC-1 peptide, estradiol-bound; in the data active means inhibition above about 50%;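 further: 0% = receptor plus peptide control and 100% = peptide only without receptor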
# ERa coact pot = ER-alpha (human) coactivator binding potentiation; TR-FRET ERalpha-LBD/SRC-Cy5 coactivator binding, 2 h; 100 = basal binding, no effect; coactivator binding (% of control), % at 25.6 µM; hit rate 1.3% among 86,000; AID 639; in the data active means activity above about 200%;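 further: binding measured in presence of low estradiol as agonist stimulus; 0% = peptide alone without receptor and 100% = receptor with peptide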
# MMP-13 inhibitor = MMP13 (human) collagenase inhibition; P45452; MMP-13 fTHP FRET cleavage, Mca fluorescence; inhibition, % at 4 µM; hit rate 0.07% among 65,000; AID 570;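 active means inhibition above the mean of compound-free control plate wells plus 3 SD, cut at about 14% in these data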;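 further: 0% = DMSO wells and 100% = wells with reference MMP-13 inhibitor after basal subtraction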
# Active calls of the source: *; . = no result given; [ ] = another dose, or the depositor's remark. Shown are actives, neighbours in structure and some others; about 3.5% of the full set was active somewhere.
SMILES,MT1-MMP txn act,ERb SRC1 inh,Smad3 inh,ERa SRC1 inh,ERa coact pot,MMP-13 inhibitor
O=C(Nc1nnc(C2CCCO2)s1)c1ccc(Br)cc1 (centres undefined),1.4,54*,4,21,44,.
COc1ccc(NC(=O)Cn2nnc(-c3ccccc3NC(=O)C3CC3)n2)cc1,1.2,4,6,5,106,-4
COc1ccccc1NC(=O)C1=C(C)NC(SCC(=O)c2ccc(C)cc2)=C(C#N)C1c1ccco1 (centres undefined),1.1,-2,9,-4,203*,1
CC1(C)CCCN(C(=O)c2coc(=O)c(Br)c2)C1,1.3,83*,61*,90*[fluorescence artefact?],14,-51
CCN(CC)CCc1c(C)[nH]c(C(=O)OCc2ccccc2)c1C,1.2,93*[fluorescence artefact?],25,96*[fluorescence artefact?],6,6
COc1ccc(OCc2nc(C#N)c(N3CCN(c4ccc(OC)cc4)CC3)o2)cc1,1.1,-9,11,-3,123,3
COc1ccc(F)cc1S(=O)(=O)Nc1ccc2c(c1)OCCO2,.,-10,-10,-8,89,-4
COc1ccccc1CNC(=O)c1ccccc1OC,1.1,-2,3,-7,94,.
COc1cccc(NC(=O)CC2COc3ccccc3O2)c1 (centres undefined),1.2,0,-3,3,115,.
O=C/C(=C\Nc1ccc(Cl)cn1)c1nc2cc(Cl)ccc2o1,.,56*[fluorescence artefact?],6,88*[fluorescence artefact?],40,.
CCCC(CCC)n1[nH]c(=O)c2c(C)cc(C)nc21,1.1,.,.,.,.,-1
O=C(CCC1N=C2c3ccccc3N=C(SCc3cccc(Cl)c3)N2C1=O)NCc1ccco1 (centres undefined),1.2,23,5,39,257*[fluorescence artefact?],-15
CC/C(=N/Nc1ccccc1)c1cnnc(-c2ccccc2)n1,1,60*,2,82*[fluorescence artefact?],87,.
O=C(c1ccc2nc(N3CCOCC3)sc2c1)N1CCN(C(=O)c2ccco2)CC1,1.1,-7,4,-6,127,2
CCOc1cc2[nH]c(=S)n(CCc3ccc(OC)c(OC)c3)c(=O)c2cc1OCC,.,31,-8,57*[fluorescence artefact?],62,.
CCN1CCN(c2cc(C(C)(C)C)nc3c(-c4ccccc4)c(C)nn23)CC1,0.9,12,1,8,68,.
COc1ccc(OC)c(NC(=O)C2CCCN2C(=O)C2CCC(C)CC2)c1 (centres undefined),1.1,10,9,91*[fluorescence artefact?],97,-6
CCOC(=O)C(Sc1nn(C)c(=S)s1)C(C)=O (centres undefined),1.2,-12,-1,0,109,.
O=C(O)C1CC(O)CN1S(=O)(=O)c1cccs1 (centres undefined),1,-5,2,-7,114,.
N#Cc1cccc(NC(=O)CC2CCCCC2)c1,1.2,7,5,13,78,0
Cn1c2ccccc2c2cc(C(=O)OCC(=O)N3CC(=O)Nc4ccccc43)sc21,1.1,17,14,-1,670*[fluorescence artefact?],1
Cc1nc2c(c(=O)n1CC1CCCO1)c1nc3ccccc3nc1n2CCC(C)C (centres undefined),0.9,23,9,76*,88,-26
Cc1cc(C)n(-c2ccc(C(=O)OCC(=O)Nc3ccc(S(=O)(=O)N4CCCCC4)cc3)cc2)n1,1.2,-7,-15,-8,109,.
Cc1ccc(-n2ncc3c(=O)[nH]c(SCC(=O)N4CCCCC4)nc32)cc1,1.1,-3,-1,0,102,5
COc1ccc(-c2nnc3sc(-c4ccccc4OC)nn23)cc1,1,15,-90,4,234*,4
SMILES,MT1-MMP txn act,ERb SRC1 inh,Smad3 inh,ERa SRC1 inh,ERa coact pot,MMP-13 inhibitor
CCOc1ncccc1C(=O)OCc1cc(=O)oc2c(C)c(C)ccc12,1.4,44,-27,48,287*[fluorescence artefact?],7
COc1cc(C)c(S(=O)(=O)NCc2ccc3c(c2)OCO3)cc1C,1,0,9,66*,79,3
CC1(C)Cc2c(C#N)c(SCC(=O)c3ccccc3)nc(N3CCOCC3)c2CO1,1,0,11,7,246*[fluorescence artefact?],4
CCc1cc2c(=O)c(-c3ccc4c(c3)OCCO4)coc2cc1OC(=O)c1ccco1,0.6,58*[fluorescence artefact?],4,70*[fluorescence artefact?],213*[fluorescence artefact?],-2
Cn1c(=O)c(C(=O)Nc2cnccn2)c(O)c2ccccc21,1.6,19,21,34,171,4
COc1ccccc1/C=C/C1(C(=O)NC2CCCC2)CC(=O)N1c1ccc(F)cc1 (centres undefined),1,9,-7,16,94,.
CN1CCN(Cc2nc3c([nH]2)c(=O)[nH]c(=O)n3C)CC1,1.1,-13,1,-11,125,0

# Bioassay records from PubChem BioAssay.
